# ChEMBL document CHEMBL3988442, “University of Dundee, Small-Polar-MMV Screening Library” (2021)
# The whole screen tested about 48,000 compounds, of which about 13,000 (27%) showed an effect of 50% or more. Some of the results follow.
# Tested on: Wolbachia pipientis
# Assay: Anti-Wolbachia Cell-Based Screen
# Format: functional
# Set-up: scale not given: in the data most compounds retested in dose-response had high values
# Settings: 5 µM
row,Compound,Percent Effect
1,CNC(=O)[C@@H]1C[C@@H](NC(=O)c2cn(C)nc2C)CN1Cc1sccc1C,22.01%
2,CN(C)CCN1CCOCC12CCN(C(=O)C1CC1)CC2.O=C(O)C(F)(F)F.O=C(O)C(F)(F)F,105.8%
3,Cn1nc(Cn2ccnc2)c2c1CN(c1ncccn1)C2.O=C(O)C(F)(F)F,-4.507%
4,CCN(Cc1ccccc1C)S(C)(=O)=O,-4.247%
5,c1ccc2oc(N3CCCC4(CCOC4)C3)nc2c1 (stereo unspecified),-10.39%
6,O=C(NCC1CC1)C1CCCN(c2cccc(C(F)(F)F)n2)C1 (stereo unspecified),-14.15%
7,Cc1cc(C2CCCN2C(=O)Cn2c(C)cc(=O)c3ccccc32)on1 (stereo unspecified),-2.941%
8,CCC1CN(C(=O)c2cccc(O)c2)CCC(=O)N1Cc1ccccc1 (stereo unspecified),8.552%
9,CN1CCc2c(CNc3ncccn3)n[nH]c2C1.O=C(O)C(F)(F)F,-10.34%
10,CCCc1nccn1-c1cccc(C(C)O)c1 (stereo unspecified),0.8056%
11,O=C(CCCc1ccccn1)NCC(O)c1c(F)cccc1F (stereo unspecified),14.04%
12,O=C(CN1CCCC1CC(=O)c1ccccc1)NCc1ccccn1 (stereo unspecified),107.5%
13,O=C(Cc1cccc(O)c1)NCCCNC(=O)c1cccc(F)c1,107.1%
14,CN(C)c1nc2c(c(N3CCC4(CCCNC4=O)C3)n1)CCCC2 (stereo unspecified),9.775%
15,CCC(CC)CN1CCCn2nc(CNC(=O)COC)cc2C1,4.127%
16,O=C1NCCN2CCN(Cc3ccc(Cl)c(Cl)c3)CC12 (stereo unspecified),-5.038%
17,CN1C(Cn2cccn2)C[C@@H]2CN(Cc3cnn(C)c3)CC[C@@H]21 (stereo partly specified),88.14%
18,O=C(NCc1cnc2n1CCN(CC1CC1)C2)C1CC1.O=C(O)C(F)(F)F,80.69%
19,NC(=O)c1ccccc1Oc1cnc(C2CCCN2)cn1 (stereo unspecified),134.2%
20,CC(NC(=O)NC1CCN(Cc2ccncc2)CC1)c1cccc(F)c1 (stereo unspecified),10.76%
21,CNS(=O)(=O)c1ccc(C(=O)NC2CCc3nc(C)cn3C2)o1 (stereo unspecified),-2.01%
22,CCN(CC(=O)N(C)C)S(=O)(=O)c1cnc2c(c1)c(C)nn2C,5.433%
23,Cl.NCc1cc(-c2ccccc2)n2nccc2n1,106.1%
24,O=C(NCCNc1cnccn1)N1CCN(Cc2cccnc2)CC1,1.12%

row,Compound,Percent Effect
1,CCC(NCc1ccccc1C)c1ccccc1OCC(=O)NC (stereo unspecified),-1.01%
2,O=C(CCc1nccs1)N1CCN(c2ccccc2F)CC1,-6.443%
3,Cc1nn(C(C)C)c(C)c1NC(=O)c1ccccc1,-6.028%
4,CCCc1nc(CN2CCOC(Cn3cncn3)C2)cs1 (stereo unspecified),112.9%
5,CN(C)CCN1CCC(NC2CSCCc3ccccc32)CC1 (stereo unspecified),-11.44%
6,CNC(=O)CCN1CCCC1c1ccccc1Br (stereo unspecified),10.79%
7,CC(C)(C)c1nc(CC(=O)NC2CCN(C3CC3)C2)cs1 (stereo unspecified),-2.238%
8,CN(CCSc1ccccc1)C(=O)C(c1cccnc1)N1CCOCC1 (stereo unspecified),0.338%
9,Cc1noc([C@@H]2C[C@@H]3CCN(CC4CC4)C[C@H]3O2)n1.O=C(O)C(F)(F)F,-0.5641%
10,Cc1cc(N2CCC(NC(=O)CCc3cnn(C)c3)CC2)nc(C)n1,-6.539%
11,CCc1cnc(N2Cc3cnc(C(C)(C)C)nc3C2)nc1,-2.734%
12,CCCc1nc(CN2CCN(Cc3noc(CCC)n3)CC2)no1,0.9498%
13,CCc1noc(C(C)N2CCC(N3CCCC3)CC2)n1 (stereo unspecified),-6.719%
14,COCC(=O)N1CCC(Nc2ccnc3ccc(Cl)cc23)CC1,-6.533%
15,O=C(NCCc1ccc(F)cc1)C1CN(C(=O)Cn2cncn2)C1,163.3%
16,CCN(CC)C(=O)CN(C)CCn1nc2ccccn2c1=O,106.3%
17,CC(C)CN1CCC2(CC1)CC(NS(C)(=O)=O)c1ccccc1O2.O=C(O)C(F)(F)F (stereo unspecified),99.03%
18,Nc1nc2c(c(N3CCN(C(=O)c4cccs4)CC3)n1)CCCC2,3.246%
19,COc1ccc(C(C)NCc2c[nH]nc2C)cc1Br.Cl (stereo unspecified),2.435%
20,Cn1nnc2c1CCN(C(=O)C1CC1)C2COCCN1CCCC1.O=C(O)C(F)(F)F (stereo unspecified),-5.654%
21,Cc1ccc(CN2CCN(C(=O)C3CCC3)[C@@H]3CS(=O)(=O)C[C@@H]32)cc1C,4.312%
22,CCN(CC)C(=O)CC[C@@H]1CNC(=O)[C@@H]2C[C@H](NC(=O)C3CC3)CN12,-0.8785%
23,COc1ccccc1-c1cc(NC(=O)COCC2CC2)[nH]n1,4.73%
24,Cc1ccc2cc(C(=O)N3CCN(S(C)(=O)=O)CC3)[nH]c2c1,-2.597%

row,Compound,Percent Effect
1,CN(C)S(=O)(=O)N1CCCC(c2nccn2Cc2cccnc2)C1 (stereo unspecified),-1.241%
2,Cc1nc(N2CCN(C(=O)C(C)(C)C)CC2)cc(-n2cnc(C)c2C)n1,-0.05678%
3,CCOc1ccc(C(=O)N2C[C@H]3CC[C@@H]2CN(C(=O)C2CCC2)C3)cc1,-22.33%
4,O=S(=O)(N1CCOCC1)N1CCC(Oc2cnccn2)CC1,115%
5,CCCC1CCCN(C(=O)Nc2cccnc2OC)CC1 (stereo unspecified),9.171%
6,O=C1CC[C@@H]2[C@@H](CCN2S(=O)(=O)C2CC2)N1CC1CC1,105.6%
7,Cc1nccn1CCN(C)c1cc(C(C)C)nc2ccnn12,-21.61%
8,Cn1cnnc1C1CCCN(C(=O)NCCn2ccnc2)C1 (stereo unspecified),89.71%
9,Cc1cc(CNC(=O)N2CCN(c3ccccc3)CC2)no1,0.5807%
10,COc1c(-c2ccc(O)cc2)oc2cc(O)cc(O)c2c1=O [ISOKAEMPFERIDE],3.468%
11,COc1cccc(CN(C)Cc2nc3cc(C)ccc3[nH]2)c1O,1.617%
12,Clc1ccc(CN(CCN2CCOCC2)Cc2cccnc2)cc1Cl,180.4%
13,O=C(NCc1ccc(F)cc1)NCC1(N2CCOCC2)CCSC1 (stereo unspecified),-10.73%
14,CCCNC(=O)c1sc(Nc2ccc(Cl)cn2)nc1C,11.67%
15,Cc1nn(C)cc1CN1CCC(C2Nc3ccccc3S(=O)(=O)N2)CC1 (stereo unspecified),-11.33%
16,C1CN(c2nc(C3CC3)ns2)CCO1,-22.29%
17,COCCC1(CO)CCCN(Cc2ccc(C(F)(F)F)nc2)C1 (stereo unspecified),4.896%
18,COCc1cc(N2CCN(c3ccc(Cl)cn3)CC2)n2nccc2n1,-13.5%
19,Cc1ccc(CN2Cc3nnn(C)c3C(COCC(=O)N(C)C)C2)s1.O=C(O)C(F)(F)F (stereo unspecified),83.68%
20,CC(=O)N1CCC(c2nn(C)c3nccnc23)C1 (stereo unspecified),104.2%
21,CCOc1ccc(CN(CCOC)c2nc(C)nc3oc(C)nc23)cc1,-12.59%
22,CCOc1cc(C)nc(N2CCN(C(=O)c3ccnn3C)CC2)n1,4.776%
23,CCc1ccc(C(=O)NCc2ccnc(C)n2)cc1,0.2592%
24,c1ccc(Cn2cc(CNC3CCc4ncnn4C3)cn2)cc1 (stereo unspecified),1.382%

row,Compound,Percent Effect
1,CCNC(=O)Cc1ccc(NC(=O)NC(CC)c2ccncc2)cc1 (stereo unspecified),3.124%
2,COCCOc1ccc(NC(=O)N2CCCC2c2ccsc2)cn1 (stereo unspecified),-8.185%
3,CN(C)C[C@@H]1CCC[C@@H]2CN(c3cccnc3)C[C@@H]21.O=C(O)C(F)(F)F,5.573%
4,CCOCC1CN(C(=O)c2cccc(C)n2)Cc2cnn(C)c21 (stereo unspecified),129.5%
5,O=C1[C@H]2CC[C@H](CN(C3CCOCC3)C2)N1Cc1cscn1,-44.85%
6,CS(=O)(=O)NC[C@]12COC[C@H]1CN(C(=O)CC1CCCC1)C2,102.4%
7,CCOCc1cnc2n1CCN(Cc1cccs1)C2C.O=C(O)C(F)(F)F (stereo unspecified),10.91%
8,CC(C)C[C@H](N)COc1cccc(F)c1Oc1ccccc1,86.38%
9,Cc1cc(C(=O)N2CCc3ncc(CN4CCCCC4)n3CC2)no1,-1.928%
10,CC(C)CN1C(=O)CO[C@@H]2CN(C(=O)C3CCOCC3)C[C@H]21,-22.5%
11,CCS(=O)(=O)N1CC(c2nc(-c3ccncc3)no2)C1,-18.6%
12,C[S+]([O-])c1nncn1CC(=O)c1ccc(Cl)c(Cl)c1 (stereo unspecified),17.05%
13,Cc1noc(CCCC(=O)N2CCN(C)CC2c2ccccc2)n1 (stereo unspecified),7.741%
14,CC(=O)N1CC(=O)N(c2cnn(C)c2)CC12CCN(CC1CC1)C2.O=C(O)C(F)(F)F (stereo unspecified),-1.209%
15,Cc1sc2nc(SC(C)c3nc(C(C)C)no3)nc(N)c2c1C (stereo unspecified),10.39%
16,O=C1CCC(=O)N1c1nn(Cc2ccc(F)cc2)cc1Cl,96.9%
17,CC(C)CC(=O)N1CC(=O)c2sc(Nc3ccc(F)cc3)nc2C1,97.08%
18,CCOc1nnc(CN2CCCC(c3nc4ccccc4[nH]3)C2)s1 (stereo unspecified),-5.507%
19,c1csc(-c2noc(COCC3CCCO3)n2)c1 (stereo unspecified),0.9659%
20,COc1cccc2c1OCC(C(=O)N1CCC(NS(C)(=O)=O)CC1)C2 (stereo unspecified),16.61%
21,CCS(=O)(=O)N1C[C@@H](C(=O)NC(C)C)[C@@]2(Cc3ccccc3C(=O)N2)C1,141.4%
22,CC(=O)N1CC(=O)N(c2ccccc2)CC12CCN(Cc1ccoc1)C2.O=C(O)C(F)(F)F (stereo unspecified),103.1%
23,Cc1c(-c2cc(-c3cnn(C)c3C)n(CC(=O)NC3CC3)n2)cnn1C,78.99%
24,Cl.Cn1nc(C2CCCN(Cc3cc(F)ccc3F)C2)c2nccnc21 (stereo unspecified),109%
